Data published in PubChem BioAssay AID1910 (Broad Institute, 2009).
In all, about 300,000 compounds went through this assay and about 950 (0.32%) were called active. For the sample, actives were picked, then their nearest neighbours and some compounds at random. A number with no mark means an inactive call.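 How the source made its calls: active means mean activation of at least 10% of the iron chelator positive control signal, with at least half of replicates also reaching 10%; inconclusive means mean and replicate majority disagree about reaching 10%; inactive means mean and most replicates under 10%.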

Assay: HIF pathway transcriptional activators, primary screen, cell-based, U2OS HRE-luciferase, luminescence (AID 1910)
Details: U2OS HRE-luciferase reporter, hits give high values, screened at 7.5 µM (by protocol), normalized: DMSO 0%, desferrioxamine 100%
With O=C(CSc1ccc(/C=N/NC(=O)c2cccc(F)c2)o1)Nc1ccccc1 the activation was 0.0126%. Compound CS(=O)(=O)c1ccc(Cl)c(NC(=O)COC(=O)c2cccc(S(=O)(=O)N3CCCC3)c2)c1 has an activation of 0.78%. Compound Cc1ccc(OCCCCc2c(C)n[nH]c2C)cc1 has an activation of 0.618%. With CN(Cc1cccnc1)C(=O)c1cc(COc2ccc3ncccc3c2)on1 the activation was 39.7% (active). With CCCN(CCC)C(=S)Nc1cc(C(=O)OC)ccc1C(=O)OC the activation was 166% (active). Nc1nonc1-n1nnc(C(=O)N/N=C/c2ccccc2O)c1CN1CCCC1 showed an activation of -0.146%. With CC1CN(C(=O)COC(=O)c2cccc(NS(=O)(=O)c3ccccc3)c2)CC(C)O1 (centres undefined) the activation was -0.538%. Work on Nc1ccc(C(=O)NCc2ccccc2)cc1 yielded an activation of -0.0134%. For Cc1cc(=O)[nH]c(SCC(=O)Nc2ccc(Br)cc2)n1, the activation was 0.205%. Compound COc1ccc(-c2cc(C(=O)NCCCn3ccnc3)no2)cc1 has an activation of 1.05%. With CN(Cc1cnccn1)C(=O)c1cc(COc2cccc(C(F)(F)F)c2)on1 the activation was -2.19%. Work on Cc1cccc(C(=O)OC(C)C(=O)NC2CCCc3ccccc32)c1O (centres undefined) yielded an activation of -0.427%. For COc1ccc(C(=O)Nc2ccc(C(=O)NCC3CCCO3)cc2)c(OC)c1OC (centres undefined), the activation was -3.72%. With O=C(NC1CC1)C(Cc1ccccc1)NS(=O)(=O)c1ccccc1F (centres undefined) the activation was -30.3%. Compound COc1cc(N)c(Cl)cc1C(=O)OCC(=O)c1ccc2c(c1)NC(=O)CO2 has an activation of 0.0757%. In the case of Cc1c(Cl)c([N+](=O)[O-])nn1Cc1ccc(C(=O)N/N=C\c2cc(Cl)ccc2O)o1, the activation is reported as 49.6% (active). Work on Cc1ccc(Cl)cc1NC(=O)c1ccccn1 yielded an activation of 1.23%. In the case of COC(=O)C1CCN(C(=O)NC2CC(=O)N(c3ccc4c(c3)OCCO4)C2)CC1 (centres undefined), the activation is reported as 2.77%. For COc1cccc(/C=N/NC(=O)c2[nH]nc3c2CCc2ccccc2-3)c1O, the activation was 46.5% (active). CC(NC(=O)c1cc(-c2ccccc2)on1)c1ccccc1 (centres undefined) gave an activation of 0.0998%. Compound COc1ccccc1C(=O)Nc1ccc(NC(=O)c2ccco2)c(C)c1 has an activation of 0.062%. For COc1ccccc1CCNS(=O)(=O)c1cc2c3c(c1)C(C)C(=O)N3CCC2 (centres undefined), the activation was 80.8% (active). Cc1cccc(NC(=S)N2CCCC(c3nc4ccccc4[nH]3)C2)c1 (centres undefined) showed an activation of 0.822%. With COc1ccc(S(=O)(=O)N2CCOC2CNC(=O)C(=O)NCc2ccncc2)cc1OC (centres undefined) the activation was 0.131%. Compound COc1cc(CNC2CCCC2)c(Br)cc1OCc1ccccc1 has an activation of -0.706%. In the case of Cc1cc(NC(=O)CSC2=NS(=O)(=O)c3cc(Cl)ccc3N2)no1, the activation is reported as 1.88%. Compound CCN(CC)c1ccc(/C=N/Nc2nc(C)cc(C)n2)c(O)c1 has an activation of 1.77%. For Fc1ccc(-c2ccc(NCCN3CCOCC3)nn2)cc1, the activation was 3.51%. In the case of O=C1CCCN2N=C(SCC(=O)Nc3ccc(Br)cc3)SC2=N1, the activation is reported as 20.5% (active). O=C1CC2(CCN(C(=O)COc3ccc(F)cc3)CC2)Oc2ccccc21 gave an activation of -0.0585%. In the case of COc1cc(-c2nnc(NC(=O)C3=COCCO3)o2)cc(OC)c1OC, the activation is reported as -0.75%. Work on Cc1cc(Nc2ccc(Cl)cc2)nc(N2CCOCC2)n1 yielded an activation of 0.664%. With CCOc1cccc(/C=N/NC(=S)NCCN2CCOCC2)c1O the activation was 0.43%. CCOC(=O)c1ccc(NC(=O)c2c(NCc3ccccc3)[nH]c(=O)[nH]c2=O)cc1 gave an activation of 0.835%. COc1ccc(NC(=O)C(C)N2c3cccc4cccc(c34)S2(=O)=O)c(OC)c1 (centres undefined) gave an activation of 0.272%. Work on Cc1cccc(N=C2SC(C)CN2C(=O)CN2C(=O)NC3(CCCC3)C2=O)c1 (centres undefined) yielded an activation of 0.348%. For O=C(Cc1ccc(Br)cc1)NCCc1ccccc1, the activation was 0.0277%. O=C(NCCCN1CCOCC1)c1cc(-c2ccc(Cl)cc2)on1 gave an activation of -0.141%. Work on Oc1ccc(CN2CCN(c3ncccn3)CC2)cc1 yielded an activation of -0.81%. With Oc1c(CN2CCN(c3ccc(F)cc3)CC2)cc(Cl)c2cccnc12 the activation was 57.7% (active). In the case of O=C(CCCO)N/N=C/c1cc(Br)ccc1O, the activation is reported as -1.18%. For CCN(CC(=O)Nc1c(F)cccc1F)C(=O)c1ccc(Sc2nncn2C)c([N+](=O)[O-])c1, the activation was 0.52%. O=C(Nc1cccc(F)c1)c1coc(=O)c(Br)c1 gave an activation of 0.54%. In the case of CC(C(=O)N1CCOCC1)N1c2cccc3cccc(c23)S1(=O)=O (centres undefined), the activation is reported as 163% (active). Compound COc1cccc(NC(=O)CSc2nccn(-c3ccc4c(c3)OCCO4)c2=O)c1 has an activation of 0.704%. With O=C(NCCCN1CCCC1=O)c1cccc(S(=O)(=O)NCc2ccccc2)c1 the activation was -0.752%. O=C(c1ccc(F)cc1)N1CCC(C(=O)N2CCN(S(=O)(=O)c3ccccc3Br)CC2)CC1 showed an activation of 1.51%. Cc1ccccc1C(=O)N1CCC(C(=O)Oc2ccc(C#N)cc2)CC1 showed an activation of -0.988%. For O=C(CSCc1ccc(Br)cc1)Nc1ccc(S(=O)(=O)N2CCCCCC2)cc1, the activation was -0.637%. In the case of COc1ccc(NC(=O)CCC(=O)Nc2cc(OC)c(NC(=O)c3ccco3)cc2OC)c(OC)c1, the activation is reported as -0.226%. Cn1cnc2c1c(=O)n(Cc1ccccc1C#N)c(=O)n2C showed an activation of -28%. In the case of C/C(=N\NC(=O)Cc1ccccc1[N+](=O)[O-])c1cccnc1, the activation is reported as 0.0865%. Work on O=S(=O)(NCCCc1ccccc1)c1ccc(Br)cc1 yielded an activation of -0.382%. COc1ccccc1OCCCCCCN1CCN(C)CC1 showed an activation of 0.237%. For CNC(=O)C(=O)N/N=C/c1ccccn1, the activation was -0.138%. In the case of Cc1cccc(C(=O)OC(C)CN2CCCC2)c1 (centres undefined), the activation is reported as 15% (active). In the case of COc1ccc(CCNC(=O)CSc2nc(-c3ccc(OC)c(OC)c3)ccc2C#N)cc1, the activation is reported as 225% (active). In the case of C/C(=N\NC(=O)Cc1ccc(Cl)cc1)c1ccccn1, the activation is reported as 17.7% (active). In the case of CCNS(=O)(=O)c1ccc(NC(=O)c2cncc(Br)c2)cc1, the activation is reported as 94.2% (active).
